Bioassay records as filed in PubChem.
KDM4E inh – inhibitors of human JMJD2E histone demethylase; hit rate 1.6% among 230,000; Potency, µM (highest dose often 57.1 µM), for the others: top-dose activity change, negative = inhibition, actives largely listed as inhibitors; JMJD2E catalytic domain, FDH-coupled NADH fluorescence (FDH is formaldehyde dehydrogenase); AID 2147; B2RXH2; active = well fitted inhibition curve with a large enough effect, not every such curve was filed as active; inconclusive = small, poorly fitted or top-dose-only effect, or another doubt; inactive = no such curve, though single readings can be large or run the other way;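 also: 0% = wells with enzyme and -100% = buffer wells without enzyme; nearly all actives have a fitted effect of over 50% in size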
GCN5L2 inh – GCN5L2 (KAT2A) acetyltransferase inhibition | GCN5L2 HAT assay, ThioGlo1 CoA-SH fluorescence | Potency, µM (doses to about 58.9 µM), without a hit: at the top dose activity change, negative = inhibition, actives largely listed as inhibitors | hit rate 0.21% among 390,000
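qHTS, 1536-well. 20nM enzyme, pH 7.5 HEPES/EDTA/Tween-20 buffer; 15 min compound preinc., RT. Start: 75uM H3(1-25), 70uM AcCoA, 50uM ThioGlo1. Read Ex340/Em540 at t=0 (autofluorescence flag) and t=20 min.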
L3MBTL1 inh – L3MBTL1 (human) inhibition | Q9Y468 | AlphaScreen L3MBTL1–H3K9me1 peptide binding | Potency, µM (doses to about 57.1 µM), without a hit: at the top dose activity, negative = inhibition, most hits filed as inhibitors | hit rate 0.66% among 230,000; also: nearly all actives have a fitted effect of over 60% in size
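L3MBTL1 (50 nM) pre-complexed 30 min with biotinylated H3(1-15)K9me1 peptide (75 nM), then compounds added for 30 min at room temperature; AlphaScreen streptavidin donor/nickel chelate acceptor beads (10 ug/mL final) read after 30 min dark incubation.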
APE1 inh – blocks human APE1 abasic DNA cleavage; P27695; recombinant APE1, TAMRA/BHQ-2 abasic DNA cleavage fluorescence; Potency, µM (top dose mostly 65.8 µM), for the others: top-dose activity change, negative = inhibition, hits mostly inhibitors; hit rate 0.35% among 350,000; AID 2517;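 also: plate controls were vehicle for no effect and reference inhibitor for full effect; nearly all actives have a fitted effect of over 55% in size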
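Activity was derived from the fluorescence gain between first and third kinetic reads (60 s intervals, ex 525/em 598 nm) after 50 nM THF-abasic TAMRA/BHQ-2 duplex was added to 0.75 nM APE1 preincubated 15 min with compound.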
RECQ1 inh-1 – inhibitors of human RECQ1 DNA helicase | Potency, µM (titrated, usually from 57.3 µM), inactives show at the highest dose activity, negative = inhibition, most hits filed as inhibitors | RECQ1 DNA unwinding, red fluorescence kinetic read | hit rate 0.54% among 240,000 | P46063;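 also: plate controls were vehicle for no effect and no enzyme for full effect; nearly all actives have a fitted effect of over 30% in size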
Target sequence (P46063 whole entry, looked up): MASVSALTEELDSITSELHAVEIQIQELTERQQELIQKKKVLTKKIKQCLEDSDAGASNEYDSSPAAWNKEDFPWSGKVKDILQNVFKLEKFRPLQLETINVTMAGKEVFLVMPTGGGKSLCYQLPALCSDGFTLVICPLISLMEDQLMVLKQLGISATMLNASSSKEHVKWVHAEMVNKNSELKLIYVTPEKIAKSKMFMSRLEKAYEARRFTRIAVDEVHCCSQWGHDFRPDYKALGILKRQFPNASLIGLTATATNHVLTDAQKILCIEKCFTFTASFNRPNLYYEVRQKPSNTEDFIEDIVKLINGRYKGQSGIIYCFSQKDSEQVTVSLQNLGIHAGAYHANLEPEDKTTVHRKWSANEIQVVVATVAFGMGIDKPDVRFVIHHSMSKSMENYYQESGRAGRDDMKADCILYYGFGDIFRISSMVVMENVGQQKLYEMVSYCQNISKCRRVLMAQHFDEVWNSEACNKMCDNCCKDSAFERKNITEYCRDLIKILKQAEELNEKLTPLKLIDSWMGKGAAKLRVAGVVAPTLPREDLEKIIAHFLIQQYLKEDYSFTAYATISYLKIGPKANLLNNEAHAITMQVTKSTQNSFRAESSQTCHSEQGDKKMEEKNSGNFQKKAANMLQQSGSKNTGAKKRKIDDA
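50 nM RECQ1T1 preincubated 15 min with compound in Tris pH 8.0 buffer with MgCl2, DTT, Tween-20 and 2.5 ug/ml poly(dI-dC); started with 200 nM TAMRA/BHQ-2 forked duplex and 2 mM ATP. Unwinding read as fluorescence (525/598 nm), two reads 2 h apart.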
BLM inh – inhibitors of human Bloom syndrome helicase BLM; P54132; recombinant BLM DNA unwinding, fluorescence dequenching; Potency, µM (highest dose often 56.1 µM), inactives show top-dose activity change, negative = inhibition, hits mostly inhibitors; hit rate 0.2% among 350,000; AID 2528;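 also: plate controls were vehicle for no effect and no enzyme for full effect; nearly all actives have a fitted effect of over 35% in size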
RECQ1 inh conf – confirmation of human RECQ1 helicase inhibitors. shares compounds with RECQ1 inh-1. Potency, µM (top dose mostly 229 µM), inactives show top-dose activity change, negative = inhibition, most hits filed as inhibitors. RECQ1 helicase DNA unwinding, fluorescence. hit rate 28% among 610. AID 2708; also: nearly all actives have a fitted effect of over 45% in size
ADP FP counter – displaces ADP in a fluorescence polarization counter-screen for RECQ1 hits; shares compounds with RECQ1 inh-1; ADP fluorescence polarization displacement counterscreen; Potency, µM (top dose mostly 228 µM), without a hit: at the highest dose activity change, negative = inhibition, hits mostly inhibitors; hit rate 27% among 530; AID 2711; also: nearly all actives have a fitted effect of over 45% in size
RECQ1 inh-2 – confirmation of human RECQ1 helicase inhibitors | shares compounds with RECQ1 inh-1 | recombinant RECQ1 DNA unwinding, red fluorescence | Potency, µM (titrated, usually from 119 µM), for inactives: at the highest dose activity, negative = inhibition, hits mostly inhibitors | hit rate 15% among 1,100; also: nearly all actives have a fitted effect of over 50% in size
* marks the source's active call; other numbers are inactive results; i = inactive; ? = inconclusive; . = not tested or not shown; ! = a repeat was not active; [ ] = dose if it differs, or a comment. This excerpt belongs to a sample that is enriched for hits. Unless noted, calls follow the shape of the dose curve; as a rule, active = well fitted curve in the direction sought with a large enough effect; inconclusive = small, poorly fitted or top-dose-only effect, or another doubt; inactive = no such curve, though single readings can be large; an effect the other way counts as inactive or inconclusive. Unless noted, % is scaled to controls: 0 for no effect and ±100 for the full control effect; potency is read from the fitted curve at half-maximal effect.

SMILES	KDM4E inh	GCN5L2 inh	L3MBTL1 inh	APE1 inh	RECQ1 inh-1	BLM inh	RECQ1 inh-2	others
O=C1C2CCCN2C(=O)N1CCCN1CCN(c2cccc(Cl)c2)CC1 (centres undefined)	-1%	-1%	-2%	-3%	-3%	2%	.
Cn1c2c(c(=O)n(C)c1=O)C(c1ccccc1Cl)CC(=O)N2 (centres undefined)	3%	-9%	.	17%	-2%	-4%	.
CCOC(=O)c1c(NC(=O)/C=C/C(=O)O)sc(C)c1-c1ccc(C(C)(C)C)cc1	-3%	?	-7%[11.4 µM]	8%	?	-12%	50µM*
COC(=O)C1=C(C)N(Cc2ccccc2)[C@]23O[C@](C(=O)OC)(C(=O)N2C1c1ccccc1)C1C(=O)N(C)C(=O)C13 (some centres undefined)	.	.	.	?	5%[11.5 µM]	0%[12.4 µM]	.
Cc1cc2cc(CNS(=O)(=O)c3ccccc3)ccc2n1C	-18%	-7%	.	6%	?	-12%	?
CCn1c(CSc2n[nH]c(N)n2)nc2cc(C(=O)O)ccc21	-11%	-11%	22%	?	32µM*	-9%	56µM*
CCOC(=O)c1c(C)n(-c2ccc(C)cc2)c2ccc(OCC(O)CNCCCO)cc12 (centres undefined)	0%	-5%	.	8%	-3%	52%	.
CCOC(=O)C(C)Oc1cccc2c(=O)n(CC(=O)NCc3ccc4c(c3)OCO4)ccc12 (centres undefined)	?	-15%	-12%	14%	-11%	3%	.	RECQ1 inh conf=7%;ADP FP counter=?
CCCN1CCC(=O)N(C(CSc2ccc(OC)cc2)CC(C)C)CC1 (centres undefined)	.	.	.	-4%	i	4%	.
CCN1/C(=C/c2ccc3ccccc3[n+]2CC)C=Cc2ccccc21	3%	-4%[0.501 µM]	.	-4%	?	-9%	50µM*
CCCCc1nc2ccccc2c(=O)n1NC(=O)c1c(O)c2c(n(CC(C)C)c1=O)CCCC2	5%	-13%	6%	-3%	i	-10%	.	RECQ1 inh conf=?;ADP FP counter=38%
COc1ccc(S(=O)(=O)NCc2ccc3c(c2)cc(C)n3C)cc1	-7%	-1%	-5%	-11%	32µM*	-13%	?
CCN(CC)c1cccc(OC2=NS(=O)(=O)c3ccccc32)c1	?	-3%	-3%	15%	?	-4%	-22%
CCCC(=O)Nc1ccccc1C(=O)OCc1cc(=O)n2nc(C(C)C)sc2n1	.	21%	.	.	.	1%	.
Nc1ccccc1-c1nnc(SCC(=O)Nc2ccccc2OC(F)F)[nH]c1=O	.	-5%	2%	10%	.	.	.
CN(c1ccc(F)cc1)S(=O)(=O)c1ccc(Cl)c(C(=O)Nc2ccc3c(c2)CCC3)c1	4%	-11%	5%	10%	32µM*	-2%	-16%
Nc1ncnc2c1ncn2COC(CO)CO	.	.	.	.	.	.	.	RECQ1 inh conf=-6%[69.1 µM]
COc1cc(/C=N/N2C(=O)CSC2=S)ccc1O	3%	-8%	.	4%	?	-1%	?
Brc1ccccc1CN1CCC(N2CCCCC2)CC1	2%	-3%	?	-4%	?	-5%	-2%
CCOC(=O)C(Oc1ccc2c(-c3ccccc3)cc(=O)oc2c1)c1ccccc1 (centres undefined)	?	-9%	9%	-1%	?	-6%	-17%
COc1ccc(CCn2c(N)c(C(=O)NCc3ccco3)c3nc4ccccc4nc32)cc1OC	?	?	26%	?	?	-10%	-5%
COc1cccc(NC(=O)CC2S/C(=N\S(=O)(=O)c3ccccc3)N(c3ccccc3)C2=O)c1 (centres undefined)	-7%	-4%	-7%	11%	40µM*	-5%	-9%
COc1ccc(-c2c(N)nnc3c2[nH]c2ccccc23)cc1OC	2%	-17%	0%	-8%	-2%	-5%	.
NC(=O)COC(=O)c1ccc(Cl)c(S(=O)(=O)N2CCCCCC2)c1	-2%	-11%	.	-2%	-17%	-2%	.
CCOC(=O)Cc1cc(=O)n2[nH]c(C)c(-c3ccccc3)c2n1	?	-1%	4%	-5%	35µM*	-2%	-19%
SMILES	KDM4E inh	GCN5L2 inh	L3MBTL1 inh	APE1 inh	RECQ1 inh-1	BLM inh	RECQ1 inh-2	others
CCN1C(=O)[C@H]2[C@H]3CN=C(SCC4CC4)N3[C@@](CC)(C(=O)OC)[C@H]2C1=O	.	0%	1%	2%	.	.	.
COC(=O)c1[nH]c2ccccc2c1NC(=O)C(C)N1CCN(C(=O)c2ccco2)CC1 (centres undefined)	?	-5%	6%	-3%	i	-1%	.
COc1cc(OC)c(OC)cc1/C=N/NC(=O)c1cc(-c2cccn2C)n[nH]1	?	?	-25%	-8%	i	-9%	.
O=C(CSC(=S)N1CCCC1)c1cc(Br)cc(Br)c1O	?	-13%	.	2%	32µM*	-11%	50µM*
COc1cccc(Cn2c(=O)c(-c3cc(F)cc(F)c3)nc3cnc(N4CCNCC4)nc32)c1	.	-11%	.	-5%	-9%	-28%	.
Cc1ccc(NC(=O)CN2C(=O)S/C(=C\c3cc(C)n(-c4ccc(C(=O)O)cc4)c3C)C2=O)cc1	?	-7%	-18%	4%	?	-10%	?
CCOc1c(Br)cc(C(N)=O)cc1OCc1ccccc1	4%	-13%	-14%	-2%	3%	-1%	.
CNc1ccc(Br)cc(C(=O)/C=C/c2cccc(OC)c2)c1=O	?	-18%	?	?	28µM*	-29%	?
COc1ccccc1-c1csc(NC(=O)c2cc(-c3cccs3)nc3ccccc23)n1	?	-9%	-9%	15%	?	-15%	-13%
CCOC(=O)N1CCC(NC(=O)c2ccc3c(c2)N(Cc2ccc(Cl)cc2)C(=O)c2ccccc2S3=O)CC1 (centres undefined)	.	-7%	.	.	.	-7%	.
O=C(NC1CCC(O)CC1)c1cc(-c2ccco2)nc2ccccc12 (centres undefined)	?	-23%	.	?	22µM*	-25%	?
COc1ccc(S(=O)(=O)NCCc2cn3ccsc3n2)cc1OC	.	1%	.	.	.	-1%	.
O=C(CCc1ccc(O)cc1)c1c(O)cc(O)cc1O	32µM*!	-12%	.	-6%	13µM*!	-15%	-13%
